PubChem BioAssay AID588675 (Johns Hopkins Ion Channel Center, 2011)
About 1,900 (0.61%) of roughly 310,000 compounds were called active.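 How the source made its calls: active means plate-corrected calcium response at least 3 library SD above typical, normal starting fluorescence, not activating the receptor alone; inactive means the rest.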 Only a selection was taken, and actives are over-represented in it overall.

These molecules were tested against Mas-related G-protein coupled receptor member X1 (Homo sapiens) (UniProt Q96LB2) (assay: allosteric enhancers of human MrgX1 signaling – HEK293 cells, Fluo-4 calcium flux, primary screen (AID 588675;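 further: compound read alongside a low EC10 to EC30 dose of BAM8-22 agonist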;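 on B-score: peak minus trough fluorescence over baseline measured at the second addition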)). Conditions: MrgX1-HEK293, Fluo-4 calcium flux, FDSS, at 10 µM; stronger effect = higher value.
Mas-related G-protein coupled receptor member X1 (Homo sapiens), sequence (Q96LB2 whole entry, looked up): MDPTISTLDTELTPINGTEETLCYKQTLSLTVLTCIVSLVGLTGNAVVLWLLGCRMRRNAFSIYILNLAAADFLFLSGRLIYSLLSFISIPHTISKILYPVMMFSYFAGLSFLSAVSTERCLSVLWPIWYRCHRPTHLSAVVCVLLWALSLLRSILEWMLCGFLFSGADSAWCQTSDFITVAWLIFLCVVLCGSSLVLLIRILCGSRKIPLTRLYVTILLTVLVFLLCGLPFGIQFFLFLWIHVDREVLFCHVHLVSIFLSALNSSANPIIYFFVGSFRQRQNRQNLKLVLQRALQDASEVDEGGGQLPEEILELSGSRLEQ

SMILES	B-score
Cn1c(-c2sc3cc(C(F)(F)F)cnc3c2-c2ccccc2)n[nH]c1=S	9.48 (active)
Cn1c(=O)c2c(nc(N/N=C/c3cccs3)n2Cc2ccc(Br)cc2)n(C)c1=O	inactive
CC(=O)Nc1ccc(S(=O)(=O)N2CCN(C(=O)c3ccccc3F)CC2)cc1	inactive
O=C(NC(=S)NC1CCCCC1)c1ccc(Cl)cc1	inactive
Cn1c(-c2sccc2OCc2cccc(C(F)(F)F)c2)n[nH]c1=S	inactive
Brc1ccccc1C1Nc2cccc3cccc(c23)N1	11.9 (active)
O=C(NC1C2CC3CC(C2)CC1C3)c1ccc(N2CCNCC2)c([N+](=O)[O-])c1 (configuration not stated)	inactive
COc1ccc(C2c3[nH]c4ccccc4c3CCN2CCCn2cccn2)cc1C (configuration not stated)	inactive
Cc1cccc(C)c1NC(=S)N(Cc1cccnc1)Cc1ccccc1Cl	10.5 (active)
COc1ccc(OC)c(Nc2nc3ccccc3n3cnnc23)c1	9.87 (active)
Cc1c(C(=O)N2CC(C)OC(C)C2)sc2nc(-c3ccccc3)cn12 (configuration not stated)	inactive
COC(=O)c1c(C)cc(O)c(C)c1O	inactive
O=C(C[n+]1cc(Br)cc2ccccc21)c1ccc(F)cc1	9.24 (active)
CCOc1ccc(NC(=O)N2CCN(CC)CC2)cc1	inactive
CC(C)(C)c1nc2ccccc2c(=O)n1N1C(=O)c2ccccc2C1=O	inactive
O=C(Oc1ccc(Br)cc1C(=S)N1CCOCC1)c1cccc([N+](=O)[O-])c1	inactive
CCOC(=O)C1CCN(S(=O)(=O)c2ccc3c(c2)N(C)C(=O)CC(=O)N3C)CC1	inactive
CCN(CC(=O)NCc1cccs1)C(=O)c1cccc(S(=O)(=O)Nc2ccccc2OC)c1	inactive
O=C(c1ccc(OC2CCN(Cc3ccccn3)CC2)cc1)N1CCCCCC1	inactive
Cc1ccc(NS(=O)(=O)c2ccc3c(c2)oc(=O)n3C)c(C)c1	inactive
CCOC(=O)Cn1c(O)c(N=NC(=O)CNC(=O)Cc2ccccc2)c2ccccc21	inactive
CN(c1ccccc1)S(=O)(=O)c1ccc(NC(=O)COc2ccccc2)cc1	inactive
COc1cc(C(=O)NCc2cc3cc(Cl)ccc3n2C)cc(OC)c1OC	inactive
OCC[C@H]1C[C@H](O)[C@@H](O)[C@]2(CCc3ccccc3O2)O1	inactive
CCCC1OC23CCCCC2C(C#N)(C#N)C1(C#N)C(=N)O3 (configuration not stated)	inactive
CCCCOP(=O)(c1ccc(N(C)C)cc1)C(O)c1cc(OC)ccc1OC (configuration not stated)	inactive

SMILES	B-score
COCCn1c(CN2CCC(Cc3ccccc3)CC2)nc2c1c(=O)n(C)c(=O)n2C	inactive
COc1ccc(C(=O)NC(=S)NC2CCCCC2)cc1	7.2 (active)
FC(F)(F)c1ccc2nnc(-c3c(Cl)cccc3Cl)n2c1	inactive
COc1cccc(OC)c1C(=O)Nc1sc2c(c1C(N)=O)CCCC2	inactive
CCOc1cc(C(=O)Nc2ccc(S(=O)(=O)Nc3cnc4ccccc4n3)cc2)cc(OCC)c1OCC	inactive
COc1ccc(C2SCCN2S(=O)(=O)c2ccccc2)cc1OC (configuration not stated)	7.25 (active)
Cc1nonc1C1CCCN1Cc1nc(-c2ccc(F)cc2F)oc1C (configuration not stated)	7.14 (active)
COc1ccc(C(=O)NNC(=S)NC(=O)c2ccccc2)cc1	inactive
COc1ccc(Nc2nc(=O)[nH]nc2C)cc1	inactive
Fc1cccc(Cl)c1COc1ccc(-c2nnco2)cc1	13.2 (active)
COc1ccc(OC)c2sc(NC(=O)C3COc4ccccc4O3)nc12 (configuration not stated)	inactive
COc1ccc(NC(=O)C2C3C=CC(C3)C2C(=O)NCc2ccccn2)c(OC)c1 (configuration not stated)	inactive
O=C(CCc1[nH]c2ccccc2c1Sc1ccccc1)N(CCO)CCO	inactive
O=C(c1ccc(OC2CCN(C(=O)c3cccnc3)CC2)cc1)N1CCCCCC1	6.62 (active)
COc1cccc(Cn2cnc3c([N+](=O)[O-])c(C)c(C)cc32)c1	inactive
Cc1ccc(CNS(=O)(=O)c2ccc3c(c2)N(C)CCO3)cc1	inactive
Cc1oc(-c2ccccc2F)nc1CS(=O)CC(=O)NCCN1CCCCC1C (configuration not stated)	inactive
COCCNC(=O)C1CCN(S(=O)(=O)c2ccc3c(c2)OCCO3)CC1	24.9 (active)
COc1ccc(C/C(C)=N/NC(=O)c2ccncc2)cc1	inactive
Cc1cccc(C)c1NC(=O)N1CC=C(n2c(=O)[nH]c3ccccc32)CC1	inactive
CC(C)CCn1cnc2c1c(=O)n(CC(=O)NC(N)=O)c(=O)n2Cc1ccccc1	inactive
Cc1nnc(NCCO)c2ccccc12	inactive
Cc1ccc2[nH]c(C(=O)O)c(NC(=O)c3ccccc3[N+](=O)[O-])c2c1	inactive
Cc1cc(C(=O)Nc2ccccc2N2CCOCC2)c2ccccc2n1	inactive
Cc1cc(NC(=O)CS(=O)(=O)c2cn(C)c3ccccc23)no1	inactive
COc1ccc(Nc2ncnc3ccc(Br)cc23)c(OC)c1	inactive

SMILES	B-score
O=C(CNC(=O)OCc1ccccc1)Oc1cc2oc(=O)cc(-c3ccccc3)c2cc1Cl	inactive
Oc1ccc(C2Nc3cccc4cccc(c34)N2)cc1	inactive
Fc1ccccc1COc1cccc2cccnc12	inactive
Cc1occc1C(=O)Nc1nnc(-c2ccncc2)s1	7.38 (active)
Cc1ccc2c(c1)c1ncn(CCC3=CCCCC3)c(=O)c1n2C	inactive
CCn1cc(C(=O)NC2CCCCCC2)c(=O)c2cc(S(=O)(=O)N3CCCCC3)ccc21	inactive
COC(CNC(=O)Cn1ncc2ccsc2c1=O)OC	inactive
CCC(C)CCN1CCN=C1N(C)C (configuration not stated)	inactive
CC[C@@H](C)[C@@H](C(=O)N1CCN(C(=O)OC(C)(C)C)CC1)n1cc(CCC(=O)O)nn1	inactive
CN1CCN(CCC(=O)N/N=C/C=C2\N(C)c3ccccc3C2(C)C)CC1	inactive
O=C(OCc1ccc([N+](=O)[O-])cc1)C1CC(=O)N(Cc2ccccc2Cl)C1 (configuration not stated)	inactive
COC(=O)c1c(NC(=O)CCN2CCOCC2)sc2c1CCCC2	inactive
Cc1cc(NC(=O)OC(C)C)ccc1-c1ccc(NC(=O)OC(C)C)cc1C	inactive
COc1ccc(/C(C)=N/NC(=O)CCC(=O)Nc2ccc(Cl)cc2Cl)c(OC)c1	inactive
Cc1occc1C(=O)Nc1nnc(C2CCCCC2)s1	inactive
CCS(=O)(=O)C1=NSC2=NC(=O)/C(=C\c3cc(C)n(-c4cccc(OC)c4)c3C)C(=N)N21	10.5 (active)
O=C(CNS(=O)(=O)c1ccccc1)N1CCN(C(=O)c2ccco2)CC1	inactive
S=C(NCC1CCCO1)N1CCN(c2ccc(Cl)c(Cl)c2)CC1 (configuration not stated)	inactive
Cc1ccc(C2Nc3cccc4cccc(c34)N2)cc1	inactive
CCCc1ccc(OCC(=O)NNC(=S)NC(=O)c2ccco2)cc1	11.9 (active)
N/C(=N\OC(=O)CCn1cccc(C(F)(F)F)c1=O)c1ccc(OC(F)(F)F)cc1	inactive
COc1ccc(CCNS(=O)(=O)c2cccc([N+](=O)[O-])c2)cc1	inactive
COc1ccc(C(=O)C2CCCN(C(=O)c3cc4nc(C)cc(C)n4n3)C2)cc1F (configuration not stated)	inactive
COCCOCCn1cnc2ccccc21	inactive
Cn1c(S(=O)(=O)O)nc2ccccc21	inactive
CCOc1ccccc1Oc1cn[nH]c1-c1ccc(OC)cc1O	inactive

SMILES	B-score
Cc1nn(-c2ccc([N+](=O)[O-])cc2)c(N)c1-c1ccccc1	inactive
COC(=O)c1c(NC(=O)CN(c2ccc(C)c(C)c2)S(C)(=O)=O)sc2c1CCCC2	11.7 (active)
CC(C)=CCC/C(C)=C/C(=O)O	inactive
O=C(Nc1ncc([N+](=O)[O-])s1)C1COc2ccccc2O1 (configuration not stated)	inactive
CC(Oc1ccc2ccccc2c1)C(=O)NNC(=S)NC(=O)c1ccco1 (configuration not stated)	inactive
CC1=C(C(=O)Nc2cc(C)ccn2)C(c2cnn(C)c2)C2=C(CC(c3ccccc3)CC2=O)N1 (configuration not stated)	inactive
O=C(/C=C/c1ccc(OCc2c(F)cccc2Cl)cc1)N1CCOCC1	inactive
CC(C)C(=O)Nc1ccc2oc(=O)ccc2c1	inactive
Cc1ccc2c(c1)c1ncnc(N3CCc4ccccc4C3)c1n2C	8.06 (active)
CC(=O)N1N=C(c2ccccc2)OC1c1cccnc1 (configuration not stated)	inactive
Cc1nccn1CCC1CCCCN1C(=O)CCc1nnc(-c2ccsc2)o1 (configuration not stated)	inactive
Cc1cccc(N(C)C(=O)c2cc(S(=O)(=O)N3CCCCC3)c[nH]2)c1	inactive
CCCC1CCC(=NNC(=S)NCCc2ccccc2)CC1 (configuration not stated)	inactive
CCC(C)Sc1nc(C)nc2c1c(=O)n(C)c(=O)n2C (configuration not stated)	17.1 (active)
O=C(/C=C/c1ccc(F)cc1)NC(=S)NNC(=O)c1cccnc1	inactive
COc1ccc(OC)c(C(=O)c2ccc(Cl)cc2)c1	inactive
Cc1ccc(S(=O)(=O)NC(=O)COc2ccccc2C)cc1	inactive
Cc1c(C2=CCN(S(=O)(=O)c3ccc(Cl)cc3)CC2)c2ccccc2n1C	inactive
S=C(NCCc1ccccc1)NCC1CCCO1 (configuration not stated)	inactive
Cc1ccc(NS(=O)(=O)c2ccc(-c3coc(C)n3)cc2)c(C)c1	inactive
COC(=O)c1ccc(/C=N/NC(=O)C(=O)N2CCCCCC2)cc1	inactive
C/C(=N\Nc1ncc(Cl)cc1Cl)c1cccs1	8.26 (active)
O=C(CN1C(=O)NC2(CCCCC2)C1=O)NCCC1=CCCCC1	inactive
COc1ccc(Nc2nnc(C)c3ccccc23)cc1	22.5 (active)
